Laboratory results published in PubChem BioAssay AID602357 (National Center for Advancing Translational Sciences (NCATS), 2012).
Records with an inconclusive call do not appear. Calls of active or inactive are those of the source. The call rests on the fitted dose curve; in most records, active means well fitted inhibition curve with a large enough effect; inconclusive means small, poorly fitted or top-dose-only effect; inactive means no such curve, though single readings can be large or run the other way.

These compounds were tested against Luciferin 4-monooxygenase (Photinus pyralis) (UniProt P08659) (assay: FLuc inhibitory activity for the follow-up compounds in a biochemical assay with Km concentrations of substrate). Conditions: purified FLuc, Km substrates, luminescence; series mostly up to 57.5 µM; activity change, negative = inhibition: at the top concentration.
Luciferin 4-monooxygenase (Photinus pyralis), sequence (P08659 whole entry, looked up): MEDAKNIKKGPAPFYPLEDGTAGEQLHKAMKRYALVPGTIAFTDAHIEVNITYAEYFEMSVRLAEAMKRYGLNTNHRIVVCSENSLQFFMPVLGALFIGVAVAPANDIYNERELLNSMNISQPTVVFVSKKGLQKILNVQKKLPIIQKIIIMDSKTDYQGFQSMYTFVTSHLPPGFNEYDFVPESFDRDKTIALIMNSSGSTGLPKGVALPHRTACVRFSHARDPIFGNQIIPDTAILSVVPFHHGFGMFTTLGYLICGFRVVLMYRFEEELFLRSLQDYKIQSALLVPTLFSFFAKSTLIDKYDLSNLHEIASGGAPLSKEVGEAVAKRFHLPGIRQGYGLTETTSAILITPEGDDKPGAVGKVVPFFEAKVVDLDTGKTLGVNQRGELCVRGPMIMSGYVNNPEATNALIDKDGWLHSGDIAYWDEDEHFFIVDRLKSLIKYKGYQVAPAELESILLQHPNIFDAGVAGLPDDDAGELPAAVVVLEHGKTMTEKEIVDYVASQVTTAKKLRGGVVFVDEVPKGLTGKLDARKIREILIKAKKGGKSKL
Text: NCGC Assay Overview: Firefly (Photinus pyralis) luciferase is one of the most commonly used transcriptional reporters. It is considered one of the more dynamically responsive reporters - that is, responsive to changes in reporter transcription - as it requires no post-translational modifications and is enzymatically active directly after protein synthesis (Wood, 1998). With no endogenous expression in mammalian cells and without the requirement of external excitation, it offers very little background signal, thus generally providing excellent signal to background for most assays. Previous profiling work to determine the prevalence of compounds that affect FLuc enzymatic activity (PubChem AID 411) identified that ~3% of the MLSMR library (then at ~72K) inhibited FLuc. […] Of the compounds identified in this profile that inhibited FLuc, 151 compounds were selected for further analysis, in an effort to better understand their mode of inhibiting FLuc. The assay described here confirms the FLuc inhibitory activity of the 151 compounds.
NCGC Assay Protocol Summary: Reagents: 50mM Tris acetate, pH 7.5; 10mM Mg acetate; 10uM D-luciferin (Sigma #L9504); 10uM ATP; 0.01% Tween-20; 0.05% BSA; 10nM P. pyralis luciferase (Sigma #L9506) Control compounds used were two known firefly luciferase inhibitors (3-(5-(3-chlorophenyl)-1,2,4-oxadiazol-3-yl)benzoic acid and 5-(2-fluorophenyl)-3-phenyl-1,2,4-oxadiazole), and DMSO. Three microliters containing firefly luciferase substrates in buffer (final concentrations: 50mM Tris acetate, pH 7.5, 10mM Mg acetate, 0.01% Tween-20, 0.05% BSA, 10uM D-luciferin, and 10uM ATP) are dispensed into each well of a Greiner white, solid-bottom 1536-well format plate using a flying reagent dispenser (FRD). These assay plates were then treated with 23nL of compound or DMSO using a Kalypsys pin tool, which allows for delivery of a 12-point intraplate titration of each compound to the assay plate (quantitative HTS), with a final compound concentrations ranging from approximately ~60uM to 0.3nM. One microliter of firefly luciferase in 500mM Tris-acetate buffer was then delivered by FRD to each well for a final enzyme concentration of 10nM. Luciferase activity was then measured using a ViewLux CCD imager (PerkinElmer), with an average exposure time of 2-30 seconds (2X binning, medium/high gain).

Potency, active:
O=C(O)c1cccc(NC(=O)c2cccc(NC(=O)C3CCCO3)c2)c1 (stereo not given) 0.919 µM
O=C(O)c1cccc(NC(=O)c2cccc(S(=O)(=O)N3CCc4ccccc43)c2)c1 23.1 µM
CC(C)c1ccc(-c2nc3ccccc3s2)cc1 0.0291 µM
COc1ccc(C(=O)Nc2ccccc2C(=O)Nc2ccc(C(=O)O)cc2)cc1 1.63 µM
CC(C)C(=O)Nc1cccc(C(=O)Nc2ccccc2C(=O)O)c1 5.8 µM
Cc1ccccc1C(=O)Nc1cccc(C(=O)Nc2ccccc2C(=O)O)c1 32.6 µM
Cc1c(NC(=O)c2cccs2)cccc1-c1nc2ccccc2s1 4.11 µM
Cc1ccc(C(=O)O/N=C(\N)c2ccccn2)c(Cl)c1 0.0146 µM
CC(=O)Nc1cccc(C(=O)Nc2ccccc2C(=O)O)c1 32.6 µM
CCOc1ccc(C(=O)Nc2cccc(C(=O)O)c2)cc1Cl 0.058 µM
O=C(Nc1ccccc1C(=O)O)c1ccc(NC(=O)C2CCCO2)cc1 (stereo not given) 16.3 µM
O=C(COC(=O)c1ccccc1[N+](=O)[O-])c1ccc2c(c1)OCO2 0.0058 µM
COc1ccc2nc(NC(=O)c3ccccc3C(=O)O)sc2c1 18.3 µM
COc1ccc2nc(NC(=O)c3ccc([N+](=O)[O-])o3)sc2c1 3.66 µM
Cc1ccc2nc(-c3ccc(NC(=O)CN4CCN(C(=O)c5ccco5)CC4)cc3)sc2c1 5.8 µM
CCc1noc(C)c1C(=O)Nc1nc2ccc(OC)cc2s1 13 µM
COc1ccc2nc(NC(=O)c3cnccn3)sc2c1 2.91 µM
Cc1ccc2sc(-c3ccc(NC(=O)c4cc(-n5cnnc5)ccc4Cl)cc3)nc2c1 6.51 µM
COc1ccc2nc(NC(=O)c3ccco3)sc2c1 1.03 µM
Nc1ccccc1-c1nc2ccccc2s1 8.19 µM
O=C(Nc1ccccc1C(=O)O)c1ccc(NC(=O)C2CCCCC2)cc1 11.6 µM
CC(=O)Nc1cccc(-c2nc3ccccc3s2)c1C 23.1 µM
Cc1ccc2nc(-c3ccc(N)cc3)sc2c1 0.0819 µM
Nc1cccc(-c2nc3ccc(N)cc3s2)c1 0.366 µM
Cc1c(NC(=O)C(C)(C)C)cccc1-c1nc2ccccc2s1 3.26 µM
O=C(O)c1cccc(NC(=O)c2ccccc2NC(=O)c2ccccc2F)c1 18.3 µM
Cc1ccc(C(=O)Nc2ccccc2C(=O)O)cc1S(=O)(=O)N1CCCCCC1 1.83 µM
O=C(O)c1cccc(NC(=O)c2cccc(S(=O)(=O)N3CCCCC3)c2)c1 1.63 µM
O=C(O)c1ccc(NC(=O)c2cccc(NC(=O)c3cccs3)c2)cc1 9.19 µM

Activity change, negative = inhibition, inactive:
O=C(O)c1ccc(NC(=O)c2cc(S(=O)(=O)N3CCCCC3)c(Cl)cc2Cl)cc1 8.63%
CCOC(=O)N1CCN(CC(=O)Nc2nc3ccc(OC)cc3s2)CC1 -13.5%
CC(C)Oc1ccc(C(=O)Nc2ccc(-c3nc4ccccc4s3)cc2)cc1 -2.68%
COc1c(C)cccc1C(=O)Nc1ccc(-c2nc3ccccc3s2)c(Cl)c1 -5.09%
COc1ccc(NS(=O)(=O)c2cccc(C(=O)Nc3ccccc3C(=O)O)c2)cc1 -6.02%
CC(C)(C)NC(=O)c1ccccc1-c1nc2ccccc2s1 -8.09%
COc1ccc2nc(NC(=O)C3CCN(S(=O)(=O)c4cccnc4)CC3)sc2c1 -9.68%
O=C(Nc1ccc(Cl)cc1-c1nc2ccccc2s1)c1ccco1 -8.61%
O=C(Nc1ccccc1C(=O)O)c1cc(S(=O)(=O)Nc2ccccc2)ccc1Cl -3.72%
O=C(Nc1c(Cl)cc(Cl)cc1-c1nc2ccccc2s1)c1ccc(Br)o1 -2.8%
COc1ccc(-c2nc3ccccc3s2)cc1NC(=O)c1ccc(F)cc1 -7.28%
